Assay results published in PubChem BioAssay.
Activity calls are given as the source filed them. Unless noted, how the calls were made is not given here.

Tests used:
[1] = tested on: Wnt5a (protein binding on small-molecule microarray); experiment: small molecules binding Wnt5a protein – biophysical, small-molecule microarray, 635/667 nm fluorescence, primary screen (AID 1142); conditions: 635 nm fluorescence, higher = more signal;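 further: fluorescence read at 667 nm with signal to noise per printed feature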
[2] = ATP-based viability of Huh7 replicon cells – cell-based, CellTiter-Glo luminescence, basal, 48 h, cytotoxicity control for HCV replication inhibitor project, primary screen (AID 1143); conditions: higher = more signal, called active from +8 up or from −8 down;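 further: Huh7 hepatoma cells carrying a hepatitis C replication reporter with no stimulus; test concentration not given here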
[3] = Pseudomonas biofilm growth suppression – PAO1 strain, BacTiter-Glo luminescence, LB-PBS, primary screen (AID 1144); conditions: P. aeruginosa PAO1 biofilm, 12 h, higher = more signal
[4] = basal CRE-LacZ reporter activity in PC12 – cell-based, unstimulated, primary screen (AID 1145); conditions: no forskolin, luminescence, 4.5 h, higher = more signal, called active from +8 up or from −8 down
[5] = forskolin-driven CRE-LacZ activity in PC12 – cell-based, CRE-LacZ reporter, forskolin-stimulated, primary screen (AID 1146); conditions: luminescence, 4.5 h, higher = more signal, called active from +8 up or from −8 down;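 further: PC12 cells with 6xCRE LacZ reporter stimulated by forskolin 10 µM; beta-galactosidase reporter signal reflecting CREB driven transcription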
[6] = target: Streptavidin (Streptomyces avidinii) (UniProt P22629); experiment: compounds binding control protein streptavidin – biophysical, small-molecule microarray, 635/667 nm fluorescence, artefact control for SMM compound annotation, primary screen (AID 1147); conditions: higher = more signal;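 further: signal reflects streptavidin binding to arrayed compounds as a control protein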
[7] = probe aInhba binding on compound microarray – biochemical, small-molecule microarray, 635/667 nm fluorescence, primary screen (AID 1148); conditions: higher = more signal;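 further: score merges 667nm spot fluorescence with signal-to-noise for antibody binding to printed compounds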
Torsin-1A (Homo sapiens) [8] = target: Torsin-1A (Homo sapiens) (UniProt O14656); experiment: TOR1A wild-type binding on microarray – cell lysate, small-molecule microarray, lysate, 635/667 nm, primary screen (AID 1149); conditions: COS7 hTOR1A-WT lysate, 635 nm fluorescence, higher = more signal
Torsin-1A (Homo sapiens) [9] = target: Torsin-1A (Homo sapiens) (UniProt O14656); experiment: torsin A mutant lysate binding on microarrays – cell lysate, small-molecule microarray, COS7 lysate, 635/667 nm fluorescence, primary screen (AID 1150); conditions: COS7 hTOR1A mutant lysate, 635 nm fluorescence, higher = more signal;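 further: score pools 667 nm emission and signal to noise measuring lysate protein binding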
[10] = tested on: Sonic hedgehog protein (Shh); experiment: Sonic hedgehog microarray binding compounds – biochemical, small-molecule microarray, 635/667 nm fluorescence, primary screen (AID 1151); conditions: 635 nm fluorescence, higher = more signal;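 further: Shh protein binding to compounds spotted on small-molecule microarray slides; score combines spot fluorescence intensity with signal-to-noise across triplicate slides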
[11] = optical density shifts of acrAB sulA E. coli – strain DRC41, OD650, 48 h, E. coli filamentation inducer project, primary screen (AID 1152); conditions: higher = more signal, called active from +8 up or from −8 down;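 further: E. coli MC1000 strain DRC41 lacking acrAB efflux pump and sulA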
[12] = probe aLefty1 binding on compound microarray – biochemical, small-molecule microarray, 635/667 nm fluorescence, primary screen (AID 1153); conditions: higher = more signal;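 further: score merges spot fluorescence with signal-to-noise ratio from the scanned slide images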
[13] = plasmodial surface anion channel blockers, osmotic lysis – cell-based, P. falciparum Indochina, OD700, 1 h, primary screen (AID 1154); conditions: P. falciparum Indochina infected RBC osmotic lysis, higher = more signal, called active from +8 up or from −8 down
[14] = plasmodial surface anion channel blockers, osmotic lysis – cell-based, P. falciparum Indochina, OD700, 2 h, primary screen (AID 1155);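 further: lysis reports solute entry through the parasite surface anion channel PSAC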; conditions: P. falciparum Indochina infected erythrocytes, higher = more signal, called active from +8 up or from −8 down
[15] = changes in parasitized red cell lysis, either direction – P. falciparum Indochina, OD700, 3 h, PSAC antagonist project, primary screen (AID 1156); conditions: P. falciparum-infected erythrocytes, osmotic lysis, higher = more signal, called active from +8 up or from −8 down
[16] = plasmodial surface anion channel blockers, osmotic lysis – cell-based, P. falciparum Indochina, OD700, 18 h, primary screen (AID 1157); conditions: P. falciparum Indochina infected erythrocytes, osmotic lysis OD700, 18 h; higher = more signal, called active from +8 up or from −8 down
[17] = S6 kinase pathway phospho-S6 level changes – cell-based, A549, cytoblot, luminescence, serum-stimulated, primary screen (AID 1158); conditions: 5 h, higher = more signal;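 further: serum-stimulated A549 lung adenocarcinoma cells; signal is phosphorylated S6 detected by cytoblot immunostaining with HRP secondary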
[18] = target: NADPH oxidase 2 (Homo sapiens) (UniProt P04839); experiment: compounds shifting NOX2 Amplex Red fluorescence – cell-based, HEK293-NOX2, PMA-stimulated, NOX inhibitor project, primary screen (AID 1159); conditions: 45 min, higher = more signal, called active from +8 up or from −8 down; further: test concentration not given here
[19] = target: NADPH oxidase 4 (Homo sapiens) (UniProt Q9NPH5); experiment: compounds shifting NOX4 Amplex Red fluorescence – cell-based, HEK293-NOX4, tetracycline-induced, NOX inhibitor project, primary screen (AID 1160); conditions: HEK293-NOX4, Amplex Red H2O2 fluorescence, 45 min; higher = more signal, called active from +8 up or from −8 down
[20] = target: NADPH oxidase 5 (Homo sapiens) (UniProt Q96PH1); experiment: compounds shifting NOX5 Amplex Red fluorescence – cell-based, HEK293-NOX5, NOX inhibitor project, primary screen (AID 1161); conditions: HEK293-NOX5, ionomycin, 45 min, higher = more signal
NADPH oxidase 5 (Homo sapiens), sequence (Q96PH1 whole entry, looked up): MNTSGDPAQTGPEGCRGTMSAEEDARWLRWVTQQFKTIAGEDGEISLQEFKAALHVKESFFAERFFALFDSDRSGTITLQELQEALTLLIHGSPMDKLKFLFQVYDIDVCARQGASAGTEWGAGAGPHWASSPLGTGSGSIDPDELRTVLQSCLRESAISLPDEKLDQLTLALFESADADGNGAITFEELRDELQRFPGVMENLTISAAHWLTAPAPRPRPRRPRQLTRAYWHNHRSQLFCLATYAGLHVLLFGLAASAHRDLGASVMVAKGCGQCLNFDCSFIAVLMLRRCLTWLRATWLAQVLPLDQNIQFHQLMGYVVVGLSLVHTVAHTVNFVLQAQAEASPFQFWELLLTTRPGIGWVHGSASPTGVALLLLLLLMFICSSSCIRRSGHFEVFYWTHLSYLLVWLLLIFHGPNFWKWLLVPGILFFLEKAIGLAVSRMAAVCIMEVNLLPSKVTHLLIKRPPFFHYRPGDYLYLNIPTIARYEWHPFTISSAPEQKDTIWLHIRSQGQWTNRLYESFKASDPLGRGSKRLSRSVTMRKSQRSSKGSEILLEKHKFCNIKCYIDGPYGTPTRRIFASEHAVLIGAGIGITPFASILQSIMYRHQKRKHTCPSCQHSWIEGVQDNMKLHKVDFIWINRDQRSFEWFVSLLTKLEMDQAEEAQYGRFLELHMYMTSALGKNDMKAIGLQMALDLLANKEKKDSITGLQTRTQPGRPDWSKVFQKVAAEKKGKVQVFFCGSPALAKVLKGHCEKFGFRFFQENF

Torsin-1A (Homo sapiens), sequence (O14656 whole entry, looked up): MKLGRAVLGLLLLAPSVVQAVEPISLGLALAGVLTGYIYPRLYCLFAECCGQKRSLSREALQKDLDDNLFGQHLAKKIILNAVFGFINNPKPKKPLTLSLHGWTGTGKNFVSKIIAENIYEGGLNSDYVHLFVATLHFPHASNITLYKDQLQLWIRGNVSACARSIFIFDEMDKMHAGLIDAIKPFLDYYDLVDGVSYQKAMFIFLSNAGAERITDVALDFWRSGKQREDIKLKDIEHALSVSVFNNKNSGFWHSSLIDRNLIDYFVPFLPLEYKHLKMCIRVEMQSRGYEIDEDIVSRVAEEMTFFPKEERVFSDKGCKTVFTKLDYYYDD
NADPH oxidase 2 (Homo sapiens), sequence (P04839 whole entry, looked up): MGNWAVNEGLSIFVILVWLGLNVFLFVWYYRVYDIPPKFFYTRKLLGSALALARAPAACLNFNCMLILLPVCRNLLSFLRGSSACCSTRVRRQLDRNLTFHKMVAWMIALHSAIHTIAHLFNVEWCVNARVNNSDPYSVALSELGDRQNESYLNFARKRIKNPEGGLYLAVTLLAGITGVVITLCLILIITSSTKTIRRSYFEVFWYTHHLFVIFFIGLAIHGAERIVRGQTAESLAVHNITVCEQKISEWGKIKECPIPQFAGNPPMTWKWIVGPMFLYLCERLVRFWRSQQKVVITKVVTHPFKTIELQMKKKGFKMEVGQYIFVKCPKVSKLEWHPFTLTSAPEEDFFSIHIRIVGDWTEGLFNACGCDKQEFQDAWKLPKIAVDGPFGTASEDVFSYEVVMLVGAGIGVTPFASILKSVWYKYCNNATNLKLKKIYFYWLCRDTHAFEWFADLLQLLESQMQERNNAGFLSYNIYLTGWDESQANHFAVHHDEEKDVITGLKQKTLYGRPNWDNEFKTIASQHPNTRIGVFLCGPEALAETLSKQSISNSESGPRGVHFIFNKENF
NADPH oxidase 4 (Homo sapiens), sequence (Q9NPH5 whole entry, looked up): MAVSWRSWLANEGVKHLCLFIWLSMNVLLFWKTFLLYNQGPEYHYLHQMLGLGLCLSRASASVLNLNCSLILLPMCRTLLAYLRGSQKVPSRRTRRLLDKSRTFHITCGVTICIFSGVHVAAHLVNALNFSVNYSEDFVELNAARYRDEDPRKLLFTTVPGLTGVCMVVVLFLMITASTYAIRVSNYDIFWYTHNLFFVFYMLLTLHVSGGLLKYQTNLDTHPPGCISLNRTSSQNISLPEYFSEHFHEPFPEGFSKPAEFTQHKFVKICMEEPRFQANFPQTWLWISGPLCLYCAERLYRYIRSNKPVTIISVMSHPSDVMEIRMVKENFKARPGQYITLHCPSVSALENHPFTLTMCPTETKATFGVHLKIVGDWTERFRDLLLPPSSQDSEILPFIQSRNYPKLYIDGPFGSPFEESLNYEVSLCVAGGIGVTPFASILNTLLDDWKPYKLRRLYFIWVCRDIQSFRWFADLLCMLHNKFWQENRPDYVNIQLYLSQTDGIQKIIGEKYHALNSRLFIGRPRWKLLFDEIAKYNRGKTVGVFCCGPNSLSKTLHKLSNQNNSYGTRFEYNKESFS
Streptavidin (Streptomyces avidinii), sequence (P22629 whole entry, looked up): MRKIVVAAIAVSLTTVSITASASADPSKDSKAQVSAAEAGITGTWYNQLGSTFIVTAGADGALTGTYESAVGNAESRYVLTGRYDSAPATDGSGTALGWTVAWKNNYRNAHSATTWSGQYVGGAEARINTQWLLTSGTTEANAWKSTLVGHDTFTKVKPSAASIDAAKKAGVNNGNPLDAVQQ

| Compound | composite z-score [1] | z-score [2] | z-score [3] | z-score [4] | z-score [5] | composite z-score [6] | composite z-score [7] | composite z-score (Torsin-1A (Homo sapiens) [8]) | composite z-score (Torsin-1A (Homo sapiens) [9]) | composite z-score [10] | z-score [11] | composite z-score [12] | z-score [13] | z-score [14] | z-score [15] | z-score [16] | z-score [17] | z-score [18] | z-score [19] | z-score [20] |
| --- | --- | --- | --- | --- | --- | --- | --- | --- | --- | --- | --- | --- | --- | --- | --- | --- | --- | --- | --- | --- |
| C=CCC(OC(C)=O)[C@@H]1[C@@H](N(Cc2ccc(-c3cccc(C(F)(F)F)c3)o2)C(=O)c2ccc(-c3ccccc3)cc2)c2cc(OCCCO)ccc2N1C(=O)c1ccc(-c2ccccc2)cc1 (stereo not given in full) | -0.0065 | 0.42 (inactive) | 0.103 (inactive) | 0.0176 (inactive) | 0.262 (inactive) | 0.0998 | -0.0403 | -0.0662 | 0.0093 | 0.32 | -0.894 (inactive) | -0.169 | 0.566 (inactive) | 0.434 (inactive) | 0.0785 (inactive) | 0.508 (inactive) | 0.0635 | -1.27 (inactive) | -1.05 (inactive) | 0.713 |
| CN(C)C(=O)[C@@]1(Cc2ccccc2)N=C(c2ccc(OCCCO)cc2)O[C@H]1c1ccccc1N=[N+]=[N-] | 0.762 | -4.47 (inactive) | -1.05 (inactive) | 0.115 (inactive) | -2.09 (inactive) | 1.5 | 0.086 | 0.697 | 0.505 | -0.346 | 0.89 (inactive) | 0.737 | 30.4 (active) | 27.4 (active) | 2.05 (inactive) | 7.06 (inactive) | 1.33 | -1.93 (inactive) | 0.891 (inactive) | -1.22 |
| COC(=O)c1c(CC[C@@H](CO)NC(=O)N[C@H](Cn2cc(Cc3ccccc3)nn2)C(C)C)oc(C(C)=O)c1C(=O)OC | 0.367 | -2.8 (inactive) | -0.973 (inactive) | 0.904 (inactive) | -1.21 (inactive) | -0.166 | -0.0759 | -0.372 | 0.882 | 2.1 | 0.618 (inactive) | -0.101 | 1.62 (inactive) | -0.452 (inactive) | 0.695 (inactive) | -0.177 (inactive) | 1.53 | -3.91 (inactive) | -1.31 (inactive) | 0.197 |
| O=C1OCCC/C=C\[C@H]2OC34C=CCN(Cn5nnc6ccccc65)C(=O)[C@H]3N(CCCCCCO)C(=O)[C@@H]4C12 (stereo not given in full) | -0.35 | -0.599 (inactive) | -2.19 (inactive) | -1.17 (inactive) | -0.729 (inactive) | -1.08 | -0.214 | 1.27 | 1.43 | 0.326 | 3.64 (inactive) | -0.481 | 3.95 (inactive) | -0.392 (inactive) | -0.193 (inactive) | -0.677 (inactive) | 2.58 | 1.15 (inactive) | 0.377 (inactive) | 2.11 |
| COC(=O)[C@@]1(Cc2ccc(OC)cc2)[C@H]2c3cc(C(=O)N(C)C)n(CCN4CNCC4=O)c3C[C@H]2CN1C(=O)c1ccccc1 | 0.0523 | -0.582 (inactive) | 0.726 (inactive) | -0.754 (inactive) | -0.403 (inactive) | 0.494 | -0.0736 | -0.322 | -0.502 | -2.07 | -1.1 (inactive) | 0.249 | 0.143 (inactive) | -0.954 (inactive) | -0.163 (inactive) | -2.05 (inactive) | 0.963 | 0.821 (inactive) | 2.29 (inactive) | 0.453 |
| COc1ccc(C(=O)Nc2ccc(CN3C(=O)[C@@]4(O[C@@H](CCO)[C@H]([Si](C)(C)c5ccc(OC)cc5)[C@H]4C)c4ccccc43)cc2)cc1 | 0.146 | -8.02 (active) | 0.422 (inactive) | 3.11 (inactive) | -1.27 (inactive) | 0.225 | -0.201 | 1.05 | 0.471 | 1.96 | -1.11 (inactive) | 0.155 | 25.1 (active) | 13.2 (active) | 1.6 (inactive) | 1.75 (inactive) | -0.483 | -6.53 (inactive) | -2.48 (inactive) | -0.954 |
| O=C1c2ccccc2[C@](Cc2ccccc2I)(C(=O)NC2CC2)[C@H](c2ccc(CO)cc2)N1Cc1ccccc1 | 0.384 | -2.11 (inactive) | -1.02 (inactive) | -0.179 (inactive) | 0.0053 (inactive) | -0.248 | 0.0633 | 0.189 | 0.7 | 0.192 | -0.102 (inactive) | 0.284 | 5.07 (inactive) | 0.602 (inactive) | 1.67 (inactive) | 0.181 (inactive) | -0.132 | -0.163 (inactive) | -0.127 (inactive) | -0.768 |
| COc1cc2c(cc1OC)CN(C(=O)[C@@H]1[C@H]3C(=O)O[C@H](c4ccccc4)[C@H](c4ccccc4)N3[C@H](c3ccc(O)cc3)[C@@]13C(=O)Nc1ccc(C#CC4(O)CCCCCC4)cc13)CC2 | 0.382 | -0.292 (inactive) | -0.37 (inactive) | -0.168 (inactive) | -0.65 (inactive) | 1.06 | -0.287 | 0.287 | 0.787 | 1.91 | 0.384 (inactive) | -0.771 | 0.794 (inactive) | 0.657 (inactive) | 0.87 (inactive) | 0.442 (inactive) | 0.137 | 1.65 (inactive) | 0.744 (inactive) | 0.479 |
